Tat export inh: E. coli Tat export inhibitors, primary screen, MC4100, TorA-mCherry reporter, fluorescence, single point | inhibition, % at 10 µM | 0.036% of 340,000 active | AID 488895, 2010;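 active = mean replicate inhibition at least 50% and at least half of replicates individually reaching 50%; inconclusive = only one of the two criteria met; inactive = neither criterion met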;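 note: exported cargo escapes ClpAP degradation while cytoplasmic cargo is degraded and loses fluorescence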
E coli growth-1: E. coli V3065 growth inhibition, primary screen, counter-screen for AddAB inhibitor project, absorbance, OD600; 18 h; inhibition, % at 11.9 µM; 0.27% of 330,000 active; AID 449728, 2010;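 active = inhibition above the campaign's mean inhibition across all tested compounds plus 3 SD, cut at about 9.9% in these data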;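 note: uninfected addAB+ strain grown without phage in ampicillin broth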
AI-2 QS mod: Vibrio harveyi AI-2 quorum sensing modulators, primary screen, JMH597 strain, luminescence/OD600 ratio; 0.4% of 300,000 active; Vibrio harveyi JMH597 AI-2 luminescence/OD600 ratio, 9 h; hits give low values; strain lacks LuxN and CqsS sensors; 0 = neutral-control median; activity change, % at 7.5 µM; AID 2094, 2009; in the data active = activity change below about -75%, passing the limit was not always enough; inconclusive = no clear call, values can overlap the other calls;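 note: luminescence divided by OD600 gain over 9 h not by final OD600 alone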
phage Ecoli inh: growth loss of phage-infected E. coli, primary screen, RecBCD inhibitor project, absorbance, with phage, HTS; inhibition, % at 11.9 µM; 0.26% of 360,000 active; AID 651602, 2012; in the data active = inhibition above about 11%
AddAB inh: growth inhibition of E. coli expressing H. pylori AddAB, primary screen, AddAB inhibitor project, absorbance; AID 435030, 2010; 0.29% of 330,000 active; inhibition, % at 11.9 µM; in the data active = inhibition above about 12%
E coli growth-2: E. coli growth inhibition, primary screen, OD600. Escherichia coli growth, 23 h; hits give low values. OD600 absorbance (no concentration beside the values). 0.21% of 330,000 active. AID 1053175, 2014;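 active = OD600 absorbance below the run mean of sample wells minus 3.6 SD, in any replicate, cut at about 0.56 in these data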
RecBCD conf: growth loss of phage-infected RecBCD+ E. coli, confirmation, RecBCD inhibitor project, absorbance, E. coli V66, T4 gene 2 phage | shares compounds with phage Ecoli inh | E. coli V66 + T4 2- phage, growth OD | inhibition, % at 11.9 µM | 45% of 890 active;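 active = mean inhibition over triplicates exceeding the hit threshold derived in the original primary screen, cut at about 11% in these data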
Ecoli viability: E. coli viability inhibition, counter-screen for RecBCD inhibitor project, absorbance, high throughput; absorbance (OD) growth; inhibition, % at 11.9 µM; AID 651983, 2013; 29% of 890 active; shares compounds with phage Ecoli inh; in the data active = inhibition above about 20%;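 note: E. coli strain V66 grown with compound alone and no phage infection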
AddAB counter: growth loss of phage-infected AddAB-carrying E. coli, confirmation, counter-screen for RecBCD inhibitor project, absorbance, E. coli V3065, T4 phage; E. coli expressing H. pylori AddAB + T4 phage, OD growth; gene 2 mutant T4, recBCD-deleted host; 45% of 890 active; shares compounds with phage Ecoli inh; inhibition, % at 11.9 µM;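 active = mean inhibition above the solvent-only control wells' mean plus 3 SD, cut at about 22% in these data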;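 note: higher means less bacterial growth from phage killing when AddAB is blocked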
Large screens that a line does not name were inactive (follow-up assays come after a bar, where shown). An excerpt weighted towards active compounds, which were near 0.79% of everything screened.

C[n+]1c(-c2ccc(C=NNC(=O)c3ccc(C(=O)NN=Cc4ccc(-c5cn6ccccc6[n+]5C)cc4)cc3)cc2)cn2ccccc21	Tat export inh 50, phage Ecoli inh 57 (no result: E coli growth-1, AI-2 QS mod, AddAB inh, E coli growth-2) | RecBCD conf 78 | Ecoli viability 76 | AddAB counter 80
Cc1ccsc1C=Nn1c(-c2ccccn2)n[nH]c1=S	none (no result: Tat export inh, E coli growth-1, AI-2 QS mod, phage Ecoli inh, AddAB inh)
O=C(CSc1nnc(-c2ccccc2)n1Cc1ccccc1)NNC(=O)c1ccccc1O	phage Ecoli inh 12 | RecBCD conf inactive | Ecoli viability inactive | AddAB counter inactive
CN(C(=O)C1CCC1C(=O)O)c1nc(-c2ccc(Cl)s2)cs1 (configuration not stated)	phage Ecoli inh 99.2 | RecBCD conf inactive | Ecoli viability inactive | AddAB counter inactive
COc1ccc(CCNC(=O)C2CCN(S(=O)(=O)c3ccc(SC)cc3)CC2)cc1	phage Ecoli inh 17.3 | RecBCD conf inactive | Ecoli viability inactive | AddAB counter inactive
Cc1cccc(NC(=O)COC(=O)CN2CCCCCC2=O)c1C	phage Ecoli inh 10.9 (no result: AI-2 QS mod) | RecBCD conf inactive | Ecoli viability inactive | AddAB counter inactive
CCC(NC(=O)Nc1nnc(C(F)(F)F)s1)(C(F)(F)F)C(F)(F)F	AI-2 QS mod inconclusive, phage Ecoli inh 12 | RecBCD conf inactive | Ecoli viability inactive | AddAB counter inactive
Cc1nnc(C)n1N=Cc1cccc(Oc2ccccc2)c1	none (no result: Tat export inh, E coli growth-1, AI-2 QS mod, phage Ecoli inh, AddAB inh)
CC(NC1CCCCC1)=C(C#N)C(=O)NCCN1CCOCC1	none (no result: Tat export inh, E coli growth-1, AI-2 QS mod, phage Ecoli inh, AddAB inh)
Nc1c(C(=O)NN=Cc2ccccc2)cnn1-c1ccccc1	none (no result: Tat export inh, E coli growth-1, AI-2 QS mod, phage Ecoli inh, AddAB inh)
Cc1nnc(SCC2=C(C(=O)O)N3C(=O)C(NC(=O)Cn4cnnn4)C3SC2)s1 (configuration not stated)	phage Ecoli inh 100, E coli growth-2 0.062 | RecBCD conf 104 | Ecoli viability 106 | AddAB counter inactive
CCN(CC)S(=O)(=O)c1cccc(C(=O)N/N=C/c2ccc(O)c(O)c2O)c1	phage Ecoli inh 13.6, AddAB inh 13.6 (no result: AI-2 QS mod, E coli growth-2) | RecBCD conf inactive | Ecoli viability inactive | AddAB counter inactive
COc1ccc(C2C3C(=O)N(C(C)(C)C)C(=O)C3[C@]3(Cc4ccccc4)C(=O)N(c4cccc(F)c4)C(=O)N23)cc1 (some centres not stated)	none (no result: Tat export inh, E coli growth-1, AI-2 QS mod, phage Ecoli inh, AddAB inh)
O=C(Cc1cccs1)NN=C/C=C/c1ccccc1	none (no result: Tat export inh, E coli growth-1, AI-2 QS mod, phage Ecoli inh, AddAB inh)
Oc1cccc2cc(Nc3ccccc3)cnc12	phage Ecoli inh 22.7 (no result: Tat export inh, E coli growth-1, AI-2 QS mod, AddAB inh, E coli growth-2) | RecBCD conf 16.0 | Ecoli viability inactive | AddAB counter 25.1
O=C(COC(=O)C1CCC1)Nc1ccc(Oc2ccccc2)cc1	none
CCS(=O)(=O)c1ccc(OC)c(N=Nc2ccc(O)c3ncccc23)c1	none
COc1cc(N(C)C)ccc1C=c1c2ccccc2n2c1cc(-c1ccccc1)[n+]2C	phage Ecoli inh 28 (no result: E coli growth-1, AI-2 QS mod, AddAB inh, E coli growth-2) | RecBCD conf 32 | Ecoli viability 36 | AddAB counter 97
CCCCCCCCCC[n+]1cccc2c3ccccc3ccc21	phage Ecoli inh 12, E coli growth-2 0.13 (no result: E coli growth-1, AddAB inh) | RecBCD conf inactive | Ecoli viability inactive | AddAB counter inactive
CC(=NNC(=S)Nc1ccccc1Cl)c1ccccn1	phage Ecoli inh 14.3 (no result: E coli growth-1, AI-2 QS mod, AddAB inh, E coli growth-2) | RecBCD conf inactive | Ecoli viability inactive | AddAB counter inactive
COc1ccc(-c2oc3ccccc3c(=O)c2OCC(=O)O)cc1	none
Cc1cccc(OCc2nnc(SCC(=O)Nc3ncc(C)s3)o2)c1	none
COc1cccc(-c2cnc(C(O)c3ccc(F)c(C)c3)[nH]2)c1 (configuration not stated)	phage Ecoli inh 12 (no result: Tat export inh, E coli growth-1, AI-2 QS mod, AddAB inh, E coli growth-2) | RecBCD conf inactive | Ecoli viability inactive | AddAB counter inactive
CC1CC[C@]2(C(=O)OC3OC(CO)C(O)C(O)C3O)CC[C@]3(C)C(=CCC4[C@@]5(C)CCC(OC6OCC(O)C(OC7OC(CO)C(O)C(O)C7O)C6O)C(C)(C)C5CC[C@]43C)C2[C@]1(C)O (some centres not stated)	none (no result: Tat export inh, E coli growth-1, AI-2 QS mod, phage Ecoli inh, AddAB inh)
O=c1ncccn1C1OC(CO)C(O)C1O (configuration not stated)	phage Ecoli inh 95.7 (no result: Tat export inh, E coli growth-1, AI-2 QS mod, AddAB inh, E coli growth-2) | RecBCD conf 92.7 | Ecoli viability 100.8 | AddAB counter 98.0
COc1cccc(-c2cnc(C(O)c3cc(C)cc(C)c3)[nH]2)c1 (configuration not stated)	phage Ecoli inh 13 (no result: Tat export inh, E coli growth-1, AI-2 QS mod, AddAB inh, E coli growth-2) | RecBCD conf inactive | Ecoli viability inactive | AddAB counter inactive
Cc1ccnc2c1ccc1cccnc12	phage Ecoli inh 13.7, E coli growth-2 0.371 (no result: E coli growth-1, AI-2 QS mod, AddAB inh) | RecBCD conf 12.6 | Ecoli viability inactive | AddAB counter inactive
CCN(CC)S(=O)(=O)c1cc(OC)ccc1N=Nc1ccc(O)c2ncccc12	phage Ecoli inh 12 (no result: E coli growth-1, AddAB inh, E coli growth-2) | RecBCD conf inactive | Ecoli viability inactive | AddAB counter inactive
CC(=NNC(=S)NCc1ccccc1)c1ccc2ccccc2c1	none (no result: Tat export inh, E coli growth-1, AI-2 QS mod, phage Ecoli inh, AddAB inh)
CNc1cccnc1C=NNC(N)=S	none (no result: E coli growth-1, AI-2 QS mod, AddAB inh, E coli growth-2)
O=C(NCc1nc2ccccc2[nH]1)C1=CC(c2csc3ccccc23)CC(OCc2ccc(CO)cc2)O1 (configuration not stated)	none (no result: Tat export inh, E coli growth-1, AI-2 QS mod, phage Ecoli inh, AddAB inh)
Cc1cc(C=Nn2c(COc3ccccc3)nc3ccccc3c2=O)c(O)c([N+](=O)[O-])c1	none (no result: Tat export inh, E coli growth-1, AI-2 QS mod, phage Ecoli inh, AddAB inh)
NC(=S)NN=Cc1nccc2c(C(F)(F)F)cccc12	phage Ecoli inh 16 (no result: Tat export inh, E coli growth-1, AI-2 QS mod, AddAB inh, E coli growth-2) | RecBCD conf 18 | Ecoli viability 21 | AddAB counter 22
COc1ccc(S(=O)(=O)N2CCC(C(=O)NCCc3ccc(OC)c(OC)c3)CC2)cc1	none (no result: Tat export inh, E coli growth-1, AI-2 QS mod, AddAB inh, E coli growth-2)
Cc1cc(C)c2nc(N=C(N)NC(=O)c3ccccc3)nc(C)c2c1	none (no result: Tat export inh, E coli growth-1, AI-2 QS mod, phage Ecoli inh, AddAB inh)
CCN(CCOC(=O)Nc1ccc(Cl)cc1)C(=O)Nc1ccc(Cl)cc1	phage Ecoli inh 11.4 (no result: Tat export inh, E coli growth-1, AI-2 QS mod, AddAB inh, E coli growth-2) | RecBCD conf inactive | Ecoli viability inactive | AddAB counter inactive
CCN1CC2C3C(=O)N(Cc4ccccc4)C(=O)C3[C@](C)(C1=O)N2C(=O)c1ccc(C(C)(C)C)cc1 (some centres not stated)	none (no result: Tat export inh, E coli growth-1, AI-2 QS mod, phage Ecoli inh, AddAB inh)
CCCC(=O)NC(Nc1ccc(S(=O)(=O)Nc2cc(C)on2)cc1)(C(=O)OCC)C(F)(F)F (configuration not stated)	none
O=C(Nc1cccc(N2C(=O)C=CC2=O)c1)c1cccs1	AI-2 QS mod inconclusive (no result: E coli growth-2)
Nc1ncn([C@H]2C[C@H](O)[C@@H](CO)O2)c(=O)n1	phage Ecoli inh 12 (no result: E coli growth-2) | RecBCD conf 14 | Ecoli viability inactive | AddAB counter 34
